# Measurements from PMC7862700, “An all-to-all approach to the identification of sequence-specific readers for epigenetic DNA modifications on cytosine”.
# Legend:
# Assay in all cases: DAPPL (digital affinity profiling via proximity ligation, sequencing); 10 mM Tris-HCl pH 7.5, 50 mM NaCl, 1 mM DTT, 4% glycerol, room temperature, 30 min; GST-TFs on glutathione beads, 16-mer random dsDNA library, 0.1% formaldehyde crosslink after washing; high values mean tight binding
# Settings in all cases: protein: recombinant; tags: N-terminal GST; dsDNA, one strand shown
# ERF = target: T1, ERF (Homo sapiens, UniProt P50548 1-548)
# T1 sequence: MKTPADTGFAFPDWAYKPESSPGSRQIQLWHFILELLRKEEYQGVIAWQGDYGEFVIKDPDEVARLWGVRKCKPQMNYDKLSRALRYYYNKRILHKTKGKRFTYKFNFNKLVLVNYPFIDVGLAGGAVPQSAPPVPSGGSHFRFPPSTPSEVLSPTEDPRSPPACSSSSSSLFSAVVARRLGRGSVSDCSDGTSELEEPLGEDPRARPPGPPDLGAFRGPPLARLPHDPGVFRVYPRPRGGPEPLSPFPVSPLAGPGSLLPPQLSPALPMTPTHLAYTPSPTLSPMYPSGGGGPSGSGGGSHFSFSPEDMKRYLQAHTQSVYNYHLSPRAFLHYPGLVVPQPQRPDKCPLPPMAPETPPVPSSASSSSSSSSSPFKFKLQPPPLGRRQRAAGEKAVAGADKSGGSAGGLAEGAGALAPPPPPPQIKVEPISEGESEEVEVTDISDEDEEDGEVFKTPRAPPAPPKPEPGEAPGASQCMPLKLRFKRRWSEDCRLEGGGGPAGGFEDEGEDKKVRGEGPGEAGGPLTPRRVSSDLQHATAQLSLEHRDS
# In short: (§1)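 Binding signal is each hexamer's read frequency for a factor divided by its frequency in the tag-only sample. The factors were GST-fused human transcription factors from yeast, captured on glutathione beads, DNA-barcoded and pooled with that sample. Pools were incubated with 200 nmole of a random double-stranded 16-mer DNA library in Tris/NaCl/DTT/glycerol buffer at room temperature for 30 min, then washed, crosslinked with 0.1% formaldehyde, proximity-ligated with BsaI/T4 ligase (1 h, 37 °C), PCR-amplified and sequenced on an Illumina NextSeq500.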
# ETV3L = target: T2, ETV3L (Homo sapiens, UniProt Q6ZN32 1-361)
# T2 sequence: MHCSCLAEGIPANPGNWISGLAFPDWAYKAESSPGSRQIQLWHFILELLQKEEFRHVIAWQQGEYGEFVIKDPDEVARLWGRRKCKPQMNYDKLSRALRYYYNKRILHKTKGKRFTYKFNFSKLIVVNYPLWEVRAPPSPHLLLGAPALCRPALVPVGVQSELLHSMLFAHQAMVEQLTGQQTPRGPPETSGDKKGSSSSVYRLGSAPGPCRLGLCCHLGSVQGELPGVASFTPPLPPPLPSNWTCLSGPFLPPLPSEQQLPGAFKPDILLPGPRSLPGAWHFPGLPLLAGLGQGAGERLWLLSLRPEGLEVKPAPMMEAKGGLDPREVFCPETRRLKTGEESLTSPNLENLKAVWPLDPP
# In short: as §1
# ETS2 = target: T3, ETS2 (Homo sapiens, UniProt P15036 1-469)
# T3 sequence: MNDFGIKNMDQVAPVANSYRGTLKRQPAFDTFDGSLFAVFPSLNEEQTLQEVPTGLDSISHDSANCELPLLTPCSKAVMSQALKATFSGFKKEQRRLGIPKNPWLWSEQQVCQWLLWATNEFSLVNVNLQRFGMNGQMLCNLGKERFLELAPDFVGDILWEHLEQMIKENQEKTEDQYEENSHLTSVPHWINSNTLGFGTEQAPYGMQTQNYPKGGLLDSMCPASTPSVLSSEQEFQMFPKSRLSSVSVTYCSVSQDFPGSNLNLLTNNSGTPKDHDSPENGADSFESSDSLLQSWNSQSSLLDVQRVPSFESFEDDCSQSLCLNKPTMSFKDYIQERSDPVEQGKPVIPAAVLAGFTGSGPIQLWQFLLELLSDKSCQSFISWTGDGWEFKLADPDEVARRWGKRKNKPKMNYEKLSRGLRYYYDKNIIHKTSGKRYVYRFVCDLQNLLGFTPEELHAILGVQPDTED
# In short: as §1
# SPDEF = target: T4, SPDEF (Homo sapiens, UniProt O95238 1-335)
# T4 sequence: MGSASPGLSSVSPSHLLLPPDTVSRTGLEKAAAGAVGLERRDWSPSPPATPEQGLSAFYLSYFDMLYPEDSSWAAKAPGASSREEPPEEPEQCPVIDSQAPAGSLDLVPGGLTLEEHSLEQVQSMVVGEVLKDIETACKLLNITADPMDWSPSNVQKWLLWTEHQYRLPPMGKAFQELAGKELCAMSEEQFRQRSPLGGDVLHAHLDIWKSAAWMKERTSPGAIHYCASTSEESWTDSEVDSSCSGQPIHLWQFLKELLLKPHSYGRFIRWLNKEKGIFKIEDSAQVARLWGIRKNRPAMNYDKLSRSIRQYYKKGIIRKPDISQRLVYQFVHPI
# In short: as §1
# ETV7 = target: T5, ETV7 (Homo sapiens, UniProt Q9Y603 1-341)
# T5 sequence: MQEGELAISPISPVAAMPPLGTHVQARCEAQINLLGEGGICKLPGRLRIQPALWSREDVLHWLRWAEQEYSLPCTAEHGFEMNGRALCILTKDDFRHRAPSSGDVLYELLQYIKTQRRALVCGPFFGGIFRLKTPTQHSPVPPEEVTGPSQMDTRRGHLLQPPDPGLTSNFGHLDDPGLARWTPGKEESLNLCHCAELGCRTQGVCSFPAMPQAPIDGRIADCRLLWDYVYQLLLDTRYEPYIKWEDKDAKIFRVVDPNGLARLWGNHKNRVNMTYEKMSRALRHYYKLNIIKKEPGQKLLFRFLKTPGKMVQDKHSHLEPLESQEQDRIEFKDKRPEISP
# In short: as §1
# ELF5 = target: T6, ELF5 (Homo sapiens, UniProt Q9UKW6-2 1-255)
# T6 sequence: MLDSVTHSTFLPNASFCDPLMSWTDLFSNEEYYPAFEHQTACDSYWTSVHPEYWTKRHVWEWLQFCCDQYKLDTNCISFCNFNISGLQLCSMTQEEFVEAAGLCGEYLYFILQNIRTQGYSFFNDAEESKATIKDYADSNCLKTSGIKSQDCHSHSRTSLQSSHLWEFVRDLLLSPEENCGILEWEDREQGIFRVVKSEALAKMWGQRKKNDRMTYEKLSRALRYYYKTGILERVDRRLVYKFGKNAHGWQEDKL
# In short: as §1
# ETV3 = target: T7, ETV3 (Homo sapiens, UniProt P41162-2 1-143)
# T7 sequence: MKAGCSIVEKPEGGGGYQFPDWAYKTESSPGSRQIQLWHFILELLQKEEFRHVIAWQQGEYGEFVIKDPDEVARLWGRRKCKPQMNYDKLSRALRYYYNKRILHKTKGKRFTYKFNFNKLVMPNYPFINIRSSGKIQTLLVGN
# In short: as §1
# ETV6 = ETV6 (Homo sapiens, UniProt P41212 1-452)
# ETV6, sequence (P41212 whole entry): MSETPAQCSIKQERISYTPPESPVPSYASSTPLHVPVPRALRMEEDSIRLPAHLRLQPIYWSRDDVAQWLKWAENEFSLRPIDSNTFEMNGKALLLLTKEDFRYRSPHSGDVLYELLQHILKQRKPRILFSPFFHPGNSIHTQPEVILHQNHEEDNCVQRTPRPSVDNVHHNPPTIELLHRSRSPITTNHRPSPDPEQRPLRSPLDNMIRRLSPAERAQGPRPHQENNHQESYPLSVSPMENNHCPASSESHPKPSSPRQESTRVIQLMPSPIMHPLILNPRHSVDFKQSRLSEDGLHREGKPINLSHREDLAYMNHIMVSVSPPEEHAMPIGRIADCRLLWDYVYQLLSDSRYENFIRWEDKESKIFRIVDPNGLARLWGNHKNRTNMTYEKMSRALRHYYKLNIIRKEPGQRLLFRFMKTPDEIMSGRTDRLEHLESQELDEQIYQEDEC
# In short: as §1
sequence,measurement,setting,value
TAAACC,binding signal,ERF,"1.28 fold enrichment (6-mer frequency, TF over GST control)"
same,binding signal,ETV3L,"1.26 fold enrichment (6-mer frequency, TF over GST control)"
same,binding signal,ETS2,"1.22 fold enrichment (6-mer frequency, TF over GST control)"
same,binding signal,SPDEF,"1.28 fold enrichment (6-mer frequency, TF over GST control)"
same,binding signal,ETV7,"1.22 fold enrichment (6-mer frequency, TF over GST control)"
same,binding signal,ELF5,"1.21 fold enrichment (6-mer frequency, TF over GST control)"
same,binding signal,ETV3,"1.26 fold enrichment (6-mer frequency, TF over GST control)"
same,binding signal,ETV6,"1.29 fold enrichment (6-mer frequency, TF over GST control)"
GTTCCG,binding signal,ERF,"1.74 fold enrichment (6-mer frequency, TF over GST control)"
same,binding signal,ETV3L,"1.93 fold enrichment (6-mer frequency, TF over GST control)"
same,binding signal,ETS2,"1.98 fold enrichment (6-mer frequency, TF over GST control)"
same,binding signal,SPDEF,"2.25 fold enrichment (6-mer frequency, TF over GST control)"
same,binding signal,ETV7,"1.67 fold enrichment (6-mer frequency, TF over GST control)"
same,binding signal,ELF5,"2.5 fold enrichment (6-mer frequency, TF over GST control)"
same,binding signal,ETV3,"2.17 fold enrichment (6-mer frequency, TF over GST control)"
same,binding signal,ETV6,"1.9 fold enrichment (6-mer frequency, TF over GST control)"
CACTAC,binding signal,ERF,"1.33 fold enrichment (6-mer frequency, TF over GST control)"
same,binding signal,ETV3L,"1.29 fold enrichment (6-mer frequency, TF over GST control)"
same,binding signal,ETS2,"1.31 fold enrichment (6-mer frequency, TF over GST control)"
same,binding signal,SPDEF,"1.14 fold enrichment (6-mer frequency, TF over GST control)"
same,binding signal,ETV7,"1.27 fold enrichment (6-mer frequency, TF over GST control)"
same,binding signal,ELF5,"1.26 fold enrichment (6-mer frequency, TF over GST control)"
same,binding signal,ETV3,"1.26 fold enrichment (6-mer frequency, TF over GST control)"
same,binding signal,ETV6,"1.24 fold enrichment (6-mer frequency, TF over GST control)"
GAAACT,binding signal,ERF,"1.03 fold enrichment (6-mer frequency, TF over GST control)"
same,binding signal,ETV3L,"1.22 fold enrichment (6-mer frequency, TF over GST control)"
same,binding signal,ETS2,"1.22 fold enrichment (6-mer frequency, TF over GST control)"
same,binding signal,SPDEF,"1.13 fold enrichment (6-mer frequency, TF over GST control)"
same,binding signal,ETV7,"1.31 fold enrichment (6-mer frequency, TF over GST control)"
same,binding signal,ELF5,"1.28 fold enrichment (6-mer frequency, TF over GST control)"
same,binding signal,ETV3,"1.16 fold enrichment (6-mer frequency, TF over GST control)"
same,binding signal,ETV6,"1.2 fold enrichment (6-mer frequency, TF over GST control)"
TAGAAG,binding signal,ERF,"1.42 fold enrichment (6-mer frequency, TF over GST control)"
same,binding signal,ETV3L,"1.17 fold enrichment (6-mer frequency, TF over GST control)"
same,binding signal,ETS2,"1.12 fold enrichment (6-mer frequency, TF over GST control)"
same,binding signal,SPDEF,"1.06 fold enrichment (6-mer frequency, TF over GST control)"
same,binding signal,ETV7,"1.24 fold enrichment (6-mer frequency, TF over GST control)"
same,binding signal,ELF5,"1.12 fold enrichment (6-mer frequency, TF over GST control)"
same,binding signal,ETV3,"1.12 fold enrichment (6-mer frequency, TF over GST control)"
same,binding signal,ETV6,"1.17 fold enrichment (6-mer frequency, TF over GST control)"
ACACAC,binding signal,ERF,"1.14 fold enrichment (6-mer frequency, TF over GST control)"
same,binding signal,ETV3L,"1.15 fold enrichment (6-mer frequency, TF over GST control)"
same,binding signal,ETS2,"1.17 fold enrichment (6-mer frequency, TF over GST control)"
same,binding signal,SPDEF,"1.14 fold enrichment (6-mer frequency, TF over GST control)"
same,binding signal,ETV7,"1.19 fold enrichment (6-mer frequency, TF over GST control)"
same,binding signal,ELF5,"1.16 fold enrichment (6-mer frequency, TF over GST control)"
same,binding signal,ETV3,"1.18 fold enrichment (6-mer frequency, TF over GST control)"
same,binding signal,ETV6,"1.21 fold enrichment (6-mer frequency, TF over GST control)"
GTCCTC,binding signal,ERF,"1.19 fold enrichment (6-mer frequency, TF over GST control)"
same,binding signal,ETV3L,"1.22 fold enrichment (6-mer frequency, TF over GST control)"
same,binding signal,ETS2,"1.14 fold enrichment (6-mer frequency, TF over GST control)"
same,binding signal,SPDEF,"1.19 fold enrichment (6-mer frequency, TF over GST control)"
same,binding signal,ETV7,"1.39 fold enrichment (6-mer frequency, TF over GST control)"
same,binding signal,ELF5,"1.32 fold enrichment (6-mer frequency, TF over GST control)"
same,binding signal,ETV3,"1.2 fold enrichment (6-mer frequency, TF over GST control)"
same,binding signal,ETV6,"1.06 fold enrichment (6-mer frequency, TF over GST control)"
CTCAGC,binding signal,ERF,"1.1 fold enrichment (6-mer frequency, TF over GST control)"
same,binding signal,ETV3L,"1.36 fold enrichment (6-mer frequency, TF over GST control)"
same,binding signal,ETS2,"1.22 fold enrichment (6-mer frequency, TF over GST control)"
same,binding signal,SPDEF,"1.15 fold enrichment (6-mer frequency, TF over GST control)"
same,binding signal,ETV7,"1.21 fold enrichment (6-mer frequency, TF over GST control)"
same,binding signal,ELF5,"1.08 fold enrichment (6-mer frequency, TF over GST control)"
same,binding signal,ETV3,"1.32 fold enrichment (6-mer frequency, TF over GST control)"
same,binding signal,ETV6,"1.2 fold enrichment (6-mer frequency, TF over GST control)"
ACTCAT,binding signal,ERF,"1.39 fold enrichment (6-mer frequency, TF over GST control)"
same,binding signal,ETV3L,"1.26 fold enrichment (6-mer frequency, TF over GST control)"
same,binding signal,ETS2,"1.29 fold enrichment (6-mer frequency, TF over GST control)"
same,binding signal,SPDEF,"1.24 fold enrichment (6-mer frequency, TF over GST control)"
same,binding signal,ETV7,"1.27 fold enrichment (6-mer frequency, TF over GST control)"
same,binding signal,ELF5,"1.32 fold enrichment (6-mer frequency, TF over GST control)"
same,binding signal,ETV3,"1.3 fold enrichment (6-mer frequency, TF over GST control)"
same,binding signal,ETV6,"1.31 fold enrichment (6-mer frequency, TF over GST control)"
